The values that follow come from PubChem BioAssay.

“And” between values parts separate entries of the source, which are not always exact repeats. Equal entries are not always repeated. The source made the active and inactive calls.

Assay [1] can be described thus: small molecules captured by biotinylated probe aFSTL3 – biochemical, small-molecule microarray, fluorescence 635/667, stem cell growth factor project, primary screen (AID 1064).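 Also: measures binding of the biotinylated anti-FSTL3 antibody to printed compounds.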 As to conditions: higher = more signal.
Assay [2] in a line: binders from COS7 lysate, DM2A8 probe, primary screen, torsin A project, cell lysate, small-molecule microarray, fluorescence 635/667 (AID 1065). As to conditions: higher = more signal, COS7 lysate expressing mutant human TOR1A.
Assay [3] is described as follows: small molecules captured by biotinylated probe aFGF2 – biochemical, small-molecule microarray, fluorescence 635/667, stem cell growth factor project, primary screen (AID 1067).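 Also: measures binding of biotinylated aFGF2 protein to printed compounds on slides; z-score merges feature fluorescence and signal-to-noise across triplicate slides.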 The conditions noted are these: higher = more signal.
Assay [4] can be described thus: small molecules captured by biotinylated probe aFGF10 – biochemical, small-molecule microarray, fluorescence 635/667, stem cell growth factor project, primary screen (AID 1071).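 Also: score merges 667 nm spot intensity and signal to noise from triplicate slides.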 As to conditions: higher = more signal.
Assay [5] has as its target Neurogenic locus notch homolog protein 2 (Homo sapiens) (UniProt Q04721). Kind of assay: small molecules binding Notch2 protein – biochemical, small-molecule microarray, 635 nm fluorescence, stem cell growth factors, primary screen (AID 1073). As to conditions: higher = more signal.
The target of assay [6] is Pro-neuregulin-1, membrane-bound isoform (Homo sapiens) (UniProt Q02297). Kind of assay: small molecules binding neuregulin-1 protein – biochemical, small-molecule microarray, fluorescence 635/667, psychiatric disease protein project, primary screen (AID 1075).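 Also: score combines 667 nm spot fluorescence with signal to noise.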 As to conditions: NRG1 binding, 635 nm fluorescence, higher = more signal.
Assay [7] relates to Neuregulin-1 EGF-like domain. The experiment in a line: small molecules binding NRG1 EGF domain – biochemical, small-molecule microarray, 635 nm fluorescence, primary screen (AID 1081).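 Also: binding of the protein to compounds printed on small-molecule microarray slides.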 The conditions noted are these: higher = more signal.
Assay [8] in a line: FRG1 expression reporter modulators in myotubes – cell-based, C2C12 myotubes, firefly/Renilla luciferase, luminescence, FRG1 inhibition for FSHD, primary screen (AID 1084). As to conditions: FRG1 promoter luciferase, higher = more signal, called active from +8 up or from −8 down.
The nature of assay [9]: small molecules captured by biotinylated probe aFST – biochemical, small-molecule microarray, fluorescence 635/667, stem cell growth factor project, primary screen (AID 1086).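 Also: score merges 667 nm fluorescence with signal-to-noise of each printed compound spot.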 As to conditions: higher = more signal.
Assay [10] can be described thus: binders of probe aHhip on microarray, primary screen, stem cell growth factor project, biochemical, small-molecule microarray, fluorescence 635/667 (AID 1087).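 Also: score merges spot fluorescence at 667nm with spot signal to noise ratio.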 As to conditions: higher = more signal.
Assay [11] concerns PRMT1 (protein arginine N-methyltransferase 1). Kind of assay: small molecules binding arginine methyltransferase PRMT1 – biochemical, small-molecule microarray, 635 nm fluorescence, primary screen (AID 1088).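 Also: binding of Prmt1 protein to compounds spotted on small-molecule microarray slides.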 As to conditions: higher = more signal.
The nature of assay [12]: growth effects on S. cerevisiae YJM789 – YJM789 clinical isolate, OD600, 24 h, basal, primary screen (AID 1089).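 Also: growth of clinical yeast isolate S. cerevisiae YJM 789 seeded 1000 cells per well; test concentration not given here.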 As to conditions: higher = more signal, called active from +8 up or from −8 down.
The nature of assay [13]: S. pombe growth modifiers, basal conditions – strain 972, OD600, 24 h, no modulator, primary screen (AID 1090).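 Also: basal condition with compound alone and no growth modifier present; test concentration not given here.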 The conditions noted are these: S. pombe 972 growth, higher = more signal, called active from +8 up or from −8 down.
A short description of assay [14]: budding yeast growth modifiers under rapamycin – strain BY4716, OD600, 96 h, primary screen (AID 1091). Also: test concentration not given here. As to conditions: S. cerevisiae BY4716 + rapamycin, higher = more signal, called active from +8 up or from −8 down.
Assay [15] has as its target Torsin-1A-interacting protein 2 (Homo sapiens) (UniProt Q8NFQ8). The experiment in a line: small molecules binding lysate-expressed LULL1 – cell lysate, human LULL1 lysate, 635/667 nm fluorescence, primary screen (AID 1092).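 Also: probe is lysate of COS7 cells overexpressing human LULL1; score merges per-feature 667 nm fluorescence with signal-to-noise.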 As to conditions: small-molecule microarray, hLULL1 lysate binding, 635 nm fluorescence; higher = more signal.
Assay [16] can be described thus: optical density change of DRC41 E. coli – strain DRC41, OD650, 24 h, E. coli filamentation project, primary screen (AID 1093).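 Also: MC1000 strain lacking acrAB efflux and sulA so SOS filamentation is blocked; test concentration not given here.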 The conditions noted are these: E. coli DRC41 growth, higher = more signal, called active from +8 up or from −8 down.
Assay [17] is described as follows: probe aLefty2 binding to arrayed compounds – biochemical, biotinylated probe, 635/667 nm fluorescence, primary screen (AID 1094).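 Also: score merges spot fluorescence near 667 nm with spot signal-to-noise ratio.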 The conditions noted are these: small-molecule microarray, higher = more signal.
Assay [18] has as its system Noggin (protein binding on small-molecule microarray). Kind of assay: small molecules binding Noggin protein – biochemical, 635/667 nm fluorescence, primary screen (AID 1095).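 Also: score merges 667 nm feature fluorescence with signal to noise over triplicate slides.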 As to conditions: 635 nm fluorescence, higher = more signal.
The target of assay [19] is Neurogenic locus notch homolog protein 3 (Homo sapiens) (UniProt Q9UM47). The experiment in a line: small molecules binding NOTCH3 protein – biochemical, 635/667 nm fluorescence, primary screen (AID 1096). The conditions noted are these: small-molecule microarray, 635 nm fluorescence, higher = more signal.
The nature of assay [20]: probe aEGFR binding to arrayed compounds – biochemical, biotinylated probe, 635/667 nm fluorescence, primary screen (AID 1097).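 Also: probe is a biotinylated anti-EGFR antibody binding compounds printed on slides; score combines fluorescence near 667 nm and signal to noise of each spot.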 As to conditions: small-molecule microarray, higher = more signal.

Neurogenic locus notch homolog protein 3 (Homo sapiens), sequence (Q9UM47 whole entry, looked up): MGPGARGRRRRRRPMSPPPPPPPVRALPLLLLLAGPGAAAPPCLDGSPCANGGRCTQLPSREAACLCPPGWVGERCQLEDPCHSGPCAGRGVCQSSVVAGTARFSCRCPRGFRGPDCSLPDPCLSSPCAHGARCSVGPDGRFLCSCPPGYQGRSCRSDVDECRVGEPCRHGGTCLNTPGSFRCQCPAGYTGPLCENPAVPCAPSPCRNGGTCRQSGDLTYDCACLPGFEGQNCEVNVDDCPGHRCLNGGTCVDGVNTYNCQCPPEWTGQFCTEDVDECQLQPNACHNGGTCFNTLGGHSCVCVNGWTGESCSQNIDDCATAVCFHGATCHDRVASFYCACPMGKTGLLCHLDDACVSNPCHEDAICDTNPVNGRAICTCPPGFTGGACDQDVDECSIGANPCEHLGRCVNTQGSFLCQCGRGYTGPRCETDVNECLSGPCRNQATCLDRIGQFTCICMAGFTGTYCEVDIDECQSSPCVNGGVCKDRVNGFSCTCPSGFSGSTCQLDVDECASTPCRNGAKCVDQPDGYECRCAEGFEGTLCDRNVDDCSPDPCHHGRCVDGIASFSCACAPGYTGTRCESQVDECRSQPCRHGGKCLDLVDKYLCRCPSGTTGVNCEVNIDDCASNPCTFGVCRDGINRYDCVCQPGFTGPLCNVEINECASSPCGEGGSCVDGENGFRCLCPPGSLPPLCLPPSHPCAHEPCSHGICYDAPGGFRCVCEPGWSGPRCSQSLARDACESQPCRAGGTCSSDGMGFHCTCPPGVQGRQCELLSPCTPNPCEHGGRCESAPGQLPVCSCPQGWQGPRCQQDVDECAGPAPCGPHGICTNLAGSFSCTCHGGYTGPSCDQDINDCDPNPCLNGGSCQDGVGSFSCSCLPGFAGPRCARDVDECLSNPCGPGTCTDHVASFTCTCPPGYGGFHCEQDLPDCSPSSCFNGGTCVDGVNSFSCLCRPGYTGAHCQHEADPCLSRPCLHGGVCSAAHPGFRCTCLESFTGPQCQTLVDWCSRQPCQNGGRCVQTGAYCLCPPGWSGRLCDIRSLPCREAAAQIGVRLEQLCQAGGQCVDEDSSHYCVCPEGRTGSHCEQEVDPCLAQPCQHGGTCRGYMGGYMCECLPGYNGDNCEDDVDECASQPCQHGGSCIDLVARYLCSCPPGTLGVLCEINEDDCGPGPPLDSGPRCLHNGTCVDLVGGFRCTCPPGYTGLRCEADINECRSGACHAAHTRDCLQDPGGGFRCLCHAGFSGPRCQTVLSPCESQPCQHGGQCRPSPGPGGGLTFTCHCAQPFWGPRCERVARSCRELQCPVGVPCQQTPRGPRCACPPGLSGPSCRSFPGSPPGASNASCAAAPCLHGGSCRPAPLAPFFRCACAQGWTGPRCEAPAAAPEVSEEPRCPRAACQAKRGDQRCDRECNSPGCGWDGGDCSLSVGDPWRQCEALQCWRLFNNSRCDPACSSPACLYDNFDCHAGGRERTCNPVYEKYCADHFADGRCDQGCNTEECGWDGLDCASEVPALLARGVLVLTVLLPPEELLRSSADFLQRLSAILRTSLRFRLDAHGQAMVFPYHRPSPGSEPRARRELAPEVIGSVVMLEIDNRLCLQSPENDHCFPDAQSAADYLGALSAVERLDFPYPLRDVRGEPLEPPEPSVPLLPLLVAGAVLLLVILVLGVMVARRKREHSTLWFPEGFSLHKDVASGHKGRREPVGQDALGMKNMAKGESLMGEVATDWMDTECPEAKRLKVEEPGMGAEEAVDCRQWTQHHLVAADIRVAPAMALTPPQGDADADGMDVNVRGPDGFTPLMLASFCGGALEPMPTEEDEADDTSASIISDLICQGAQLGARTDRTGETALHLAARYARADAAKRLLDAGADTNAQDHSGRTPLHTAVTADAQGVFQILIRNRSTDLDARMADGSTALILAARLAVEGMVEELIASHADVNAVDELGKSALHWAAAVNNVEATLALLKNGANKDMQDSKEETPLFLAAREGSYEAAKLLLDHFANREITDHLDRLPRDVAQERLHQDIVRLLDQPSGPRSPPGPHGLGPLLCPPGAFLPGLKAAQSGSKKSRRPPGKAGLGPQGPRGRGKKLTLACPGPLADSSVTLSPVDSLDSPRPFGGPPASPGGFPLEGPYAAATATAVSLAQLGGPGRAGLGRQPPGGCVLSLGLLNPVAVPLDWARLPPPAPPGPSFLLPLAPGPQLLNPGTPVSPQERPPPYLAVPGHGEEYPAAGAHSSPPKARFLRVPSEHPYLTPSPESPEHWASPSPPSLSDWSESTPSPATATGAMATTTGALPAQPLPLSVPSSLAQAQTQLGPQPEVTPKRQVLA
Torsin-1A-interacting protein 2 (Homo sapiens), sequence (Q8NFQ8 whole entry, looked up): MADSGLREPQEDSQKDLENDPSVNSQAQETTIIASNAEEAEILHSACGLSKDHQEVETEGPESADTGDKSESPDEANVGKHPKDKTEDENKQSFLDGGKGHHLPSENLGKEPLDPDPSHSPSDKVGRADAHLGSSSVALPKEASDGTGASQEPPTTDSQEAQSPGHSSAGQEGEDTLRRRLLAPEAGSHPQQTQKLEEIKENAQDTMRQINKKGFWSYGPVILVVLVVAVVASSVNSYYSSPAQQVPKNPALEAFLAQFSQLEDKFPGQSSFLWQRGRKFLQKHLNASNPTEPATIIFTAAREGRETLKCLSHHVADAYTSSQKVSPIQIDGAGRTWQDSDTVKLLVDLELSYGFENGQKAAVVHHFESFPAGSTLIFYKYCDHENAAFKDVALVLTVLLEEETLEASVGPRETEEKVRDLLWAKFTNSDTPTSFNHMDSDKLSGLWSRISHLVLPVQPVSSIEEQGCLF
Pro-neuregulin-1, membrane-bound isoform (Homo sapiens), sequence (Q02297 whole entry, looked up, the tested form may be a part, canonical isoform): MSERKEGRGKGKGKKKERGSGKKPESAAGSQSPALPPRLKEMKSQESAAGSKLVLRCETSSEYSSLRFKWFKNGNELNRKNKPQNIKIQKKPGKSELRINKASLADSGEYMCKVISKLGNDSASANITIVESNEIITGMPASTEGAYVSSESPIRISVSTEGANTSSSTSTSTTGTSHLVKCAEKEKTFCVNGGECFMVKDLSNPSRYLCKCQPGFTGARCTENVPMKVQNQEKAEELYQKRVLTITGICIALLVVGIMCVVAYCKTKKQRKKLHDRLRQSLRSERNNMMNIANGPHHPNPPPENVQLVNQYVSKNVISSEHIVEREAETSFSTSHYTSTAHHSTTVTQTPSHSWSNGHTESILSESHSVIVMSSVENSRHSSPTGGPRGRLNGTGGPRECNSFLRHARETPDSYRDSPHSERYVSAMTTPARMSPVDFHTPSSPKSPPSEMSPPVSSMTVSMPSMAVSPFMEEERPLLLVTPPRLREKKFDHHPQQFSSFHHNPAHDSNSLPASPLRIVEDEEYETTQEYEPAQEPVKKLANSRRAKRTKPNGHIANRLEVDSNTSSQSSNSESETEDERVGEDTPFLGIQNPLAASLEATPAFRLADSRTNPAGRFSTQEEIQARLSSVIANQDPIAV

Turning to `C[C@@H](c1ccccc1)N1C(=O)[C@H]2[C@H]3[C@H](O)[C@H](O)CC(=O)[C@@H]3CC[C@H]2C1=O`, the composite z-score is -0.289 in assay [1]; 0.118 in [2]; -0.0193 in [3]; 0.534 in assay [4]; 0.694 in assay [5]; -0.0676 in assay [6]. Besides, the composite z-score in assay [7] is 0.603; in [9] it was 0.435; in assay [10], -0.0672; in [11], 0.745; in assay [15], 0.775; in assay [17], -0.0978. In addition, the composite z-score in assay [18] is 0.798; in [19], 0.82; in assay [20], 0.596. Further, the z-score in [8] is -1.06 (inactive); in [12], -2.24 (inactive); in assay [13], -0.971 (inactive); in assay [14] it was -0.727 (inactive); in assay [16], -0.46 (inactive).

For `CC(CO)N1C(=O)[C@@H]2C3C(=O)OCCC=C[C@H]3OC23C=CCN(c2ccc4ccccc4c2)C(=O)[C@@H]13` (stereo not given in full), the composite z-score was 0.265 and -1.11 in assay [1]; -1.36 and -0.483 in assay [2]; -0.0689 and -0.36 in assay [3]; -0.282 and -0.642 in [4]; -0.704 and -1.04 in assay [5]; 0.0944 and 1.21 in [6]. Also, the composite z-score is 0.713 and 1.19 in assay [7]; -0.0414 and 0.226 in [9]; -0.388 and -0.937 in [10]; 0.6 and -0.266 in assay [11]; 3.39 and 0.763 in [15]; -0.116 and -0.192 in [17]. The composite z-score in assay [18] was -0.571 and -0.51; in [19], 0.259 and 0.0899; in [20] it was -0.324 and -0.343. In addition, the z-score in assay [8] was 0.544 (inactive) and 1.81 (inactive); in assay [12], 1.09 (inactive) and -1.28 (inactive); in assay [13], -0.169 (inactive) and -1.95 (inactive); in [14], 0.127 (inactive) and -0.589 (inactive); in assay [16], -0.138 (inactive) and -0.757 (inactive).

Turning to `C=CCN(Cc1ccccc1)C(=O)C1N(c2c(Cl)cccc2CO)C(=O)C2C(C(=O)O)C3C=CC21O3` (stereo not given), the composite z-score in assay [1] was 1.77 and 1.95; in assay [2], -1.28 and -0.799; in [3], -0.176 and -0.166; in assay [4] it was -1.74 and -0.702; in assay [5] it was -2.4 and -2.37; in assay [6], -1.18 and -0.797. The composite z-score is -0.822 and -0.464 in [7]; -0.877 and -0.563 in [9]; -0.418 and -0.137 in assay [10]; -1.44 and -1.17 in [11]; -1.2 and -1.34 in assay [15]; -0.114 and 0.0686 in assay [17]. In addition, the composite z-score in assay [18] was -2.68 and -3.18; in [19], -2.25 and -1.57; in [20], -0.21 and -0.395. Further, the z-score in [8] was -1.05 (inactive) and 1.16 (inactive); in assay [12] it was -3.28 (inactive) and 1.06 (inactive); in assay [13], -0.875 (inactive) and -0.0197 (inactive); in [14] it was -1.39 (inactive) and 0.236 (inactive); in assay [16] it was 3.06 (inactive) and 1.29 (inactive).

For `O=c1n(-c2ccccc2)c(=O)n2n1CC[C@@H]1C(=NOC[C@@H](O)COCc3ccco3)[C@H]3O[C@H]3[C@@H](O)[C@@H]12`, the composite z-score is -0.538 and -0.609 in [1]; 1.27 and 1.24 in [2]; -0.209 and -0.258 in assay [3]; 0.265 and -0.486 in [4]; -0.0496 and 0.156 in assay [5]; -0.498 and -0.0731 in [6]. The composite z-score in assay [7] was 0.874 and -0.672; in [9], 0.0872 and 0.231; in assay [10], -0.0994 and -0.069; in assay [11], 1.23 and -0.267; in assay [15] it was 0.264 and -1.26; in [17], -0.107 and -0.0797. The composite z-score was 1.06 and 0.325 in assay [18]; 0.827 and -0.585 in assay [19]; -0.139 and -0.0512 in assay [20]. In addition, the z-score in assay [8] is 0.193 (inactive) and -0.52 (inactive); in [12], -0.188 (inactive) and 0.0291 (inactive); in assay [13], -0.7 (inactive) and 0.498 (inactive); in [14], 0.0488 (inactive) and 0.801 (inactive); in assay [16] it was -0.517 (inactive) and 0.0684 (inactive).

Turning to `C=CCN(C(=O)C1N(CCCCCCO)C(=O)C2C(C(=O)O)C3C=CC21O3)C(C)(C)C` (stereo not given), the composite z-score is 0.619 and 0.997 in [1]; -1.01 and -1.12 in [2]; -0.159 and -0.313 in assay [3]; -1.58 and -1.55 in [4]; -1.01 and -1.71 in [5]; 1.07 and -0.354 in assay [6]. The composite z-score in assay [7] is -0.192 and 0.886; in [9], -0.492 and -1.5; in [10], -0.169 and 0.0373; in assay [11] it was -0.334 and -0.47; in assay [15] it was -0.773 and 2.17; in [17], -0.231 and -0.0217. The composite z-score in assay [18] was -2.53 and -1.64; in [19], -0.763 and -1.42; in [20], -0.253 and -0.375. For the same molecule, the z-score was 3.01 (inactive) and 0.174 (inactive) in assay [8]; -0.686 (inactive) and -0.559 (inactive) in assay [12]; -1.43 (inactive) and -0.867 (inactive) in assay [13]; -0.235 (inactive) and -0.724 (inactive) in assay [14]; 0.137 (inactive) and -0.31 (inactive) in assay [16].

On to `COC(=O)[C@@]1(Cc2ccc(OC)cc2)[C@H]2c3cc(C(=O)N(C)C)n(Cc4ccc(O)c(OC)c4)c3C[C@H]2CN1C(=O)c1ccccc1`, for which the composite z-score was 0.332 and 0.233 in assay [1]; 0.703 and 0.13 in assay [2]; -0.169 and 0.176 in [3]; 0.123 and 1.17 in [4]; 1.64 and 1.68 in assay [5]; 2.15 and 1.85 in assay [6]. Also, the composite z-score in assay [7] was 1.32 and 1.22; in assay [9], 0.808 and 1.15; in assay [10] it was 0.329 and 0.483; in assay [11] it was -0.406 and 0.571; in assay [15] it was 3.65 and 3.34; in [17], 0.437 and 0.261. Besides, the composite z-score in assay [18] was 0.219 and 0.19; in [19], 0.807 and 1.07; in [20], 0.0395 and 0.0354. Also, the z-score is 2.53 (inactive) and -0.466 (inactive) in [8]; 0.403 (inactive) and -0.731 (inactive) in assay [12]; 1.08 (inactive) and 1.73 (inactive) in assay [13]; 0.374 (inactive) and 2.03 (inactive) in assay [14]; 0.151 (inactive) and 0.266 (inactive) in [16].

Regarding `C=CCN(C(=O)C1N(C(C)(C)CO)C(=O)C2C(C(=O)O)C3C=CC21O3)c1ccc(OC)cc1` (stereo not given), the composite z-score is 1.84 and 1.41 in assay [1]; -1.16 and -1.03 in [2]; -0.237 and -0.195 in [3]; -1.49 and -0.243 in assay [4]; -1.71 and -1.79 in assay [5]; -0.16 and -1.32 in [6]. Also, the composite z-score in assay [7] is 0.493 and -0.364; in [9], -0.898 and -1.25; in assay [10], -0.169 and -0.204; in assay [11] it was -0.504 and -1.28; in assay [15] it was 0.841 and 0.2; in assay [17], 0.0499 and 0.0174. The composite z-score in [18] was -2.91 and -3.66; in assay [19], -0.702 and -1.29; in assay [20], -0.263 and -0.315. Also, the z-score was 1.63 (inactive) and -0.0127 (inactive) in [8]; 0.0659 (inactive) and 1.13 (inactive) in [12]; -1.08 (inactive) and 0.202 (inactive) in assay [13]; 0.558 (inactive) and 0.921 (inactive) in assay [14]; 2.3 (inactive) and 1.15 (inactive) in assay [16].
